Inconclusive results are not listed. Activity calls are given as the source filed them. Unless noted, calls follow the shape of the full dose curve.
Assays:
[1] = qHTS assay to identify small molecule agonists of the sonic hedgehog signaling (Shh) pathway (AID 1259368);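 also: NIH/3T3-derived 3T3Gli1-Luc cells carrying a stable Gli1-driven firefly luciferase reporter; series mostly up to about 92 µM; nearly all actives have a fitted effect of over 15% in size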
Outline: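 Mouse fibroblast (NIH/3T3) reporter cells with stably integrated Gli1-Luc were treated 24 hr with compound; firefly luciferase luminescence served as the read-out.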

[2] = qHTS assay to identify small molecule antagonists of the sonic hedgehog signaling (Shh) pathway (AID 1259369); also: nearly all actives have a fitted effect of over 45% in size
Outline: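 Conditioned medium drives Shh signalling in 3T3Gli1-Luc cells; compounds in DMSO co-applied, 24hr at 37 C, then luciferase luminescence.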

[3] = target: Estrogen receptor beta (Homo sapiens) (UniProt Q92731); test: qHTS assay to identify small molecule agonists of the estrogen receptor beta (ER-beta) signaling pathway (AID 1259377; active = well fitted activation curve with a large enough effect in the signal ratio in the repeat runs, not every such curve was filed as active; the % refers to the signal ratio)
Sequence of Estrogen receptor beta (Homo sapiens) (Q92731 whole entry, looked up): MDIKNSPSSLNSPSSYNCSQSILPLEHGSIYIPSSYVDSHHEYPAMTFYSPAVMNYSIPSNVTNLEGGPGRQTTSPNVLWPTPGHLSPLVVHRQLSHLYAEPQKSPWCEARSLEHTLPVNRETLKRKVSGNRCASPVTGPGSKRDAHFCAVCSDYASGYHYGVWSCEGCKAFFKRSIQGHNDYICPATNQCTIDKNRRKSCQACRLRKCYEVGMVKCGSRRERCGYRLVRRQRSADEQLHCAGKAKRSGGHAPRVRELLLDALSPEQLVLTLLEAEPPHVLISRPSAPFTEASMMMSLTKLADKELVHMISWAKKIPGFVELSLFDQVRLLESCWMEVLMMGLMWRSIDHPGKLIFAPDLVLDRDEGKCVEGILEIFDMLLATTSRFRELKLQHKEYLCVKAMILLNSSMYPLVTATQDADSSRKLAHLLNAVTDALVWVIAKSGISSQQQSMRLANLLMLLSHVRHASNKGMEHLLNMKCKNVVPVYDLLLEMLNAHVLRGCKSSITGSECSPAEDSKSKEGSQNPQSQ
Outline: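 Ratiometric beta-lactamase FRET read-out came after 2 h substrate loading at room temperature. It followed 16 h compound treatment at 37C of GripTite HEK293T cells carrying a UAS-bla reporter, plated in 2% charcoal-stripped FBS medium.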

[4] = target: Estrogen receptor beta (Homo sapiens) (UniProt Q92731); test: qHTS assay to identify small molecule antagonists of the estrogen receptor beta (ER-beta) signaling pathway (AID 1259378; active = well fitted inhibition curve with a large enough effect in the signal ratio in the repeat runs, not every such curve was filed as active; the % refers to the signal ratio)
Outline: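 ER-beta-UAS-bla HEK293T (GripTite) cells in 2% charcoal-stripped FBS medium were preincubated 6 hr at 37C, dosed with compound, then stimulated with 1 nM E2 (final) for 16 hr; beta-lactamase reporter read by B/G FRET fluorescence after 2 hr substrate loading.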

[5] = qHTS assay to identify small molecule agonists of the androgen receptor (AR) signaling pathway in the presence of an antagonist - cell viability counter screen (AID 1259379; active = well fitted curve in the direction sought with a large enough effect in the repeat runs; an effect the other way counts as inactive or inconclusive;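 also: MDA-kb2 human breast cancer cells carrying an MMTV luciferase reporter; series mostly up to about 92 µM; nearly all actives have a fitted effect of over 25% in size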)
Outline: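 A CellTiter-Fluor read-out measured viability of MDA-kb2 reporter cells (MMTV promoter with AR and GR response elements). Treatment: nilutamide 3.0uM final with compounds at 15 concentrations, 16 hr, 37C, 0% CO2.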

[6] = qHTS assay to identify small molecule agonists of the estrogen receptor beta (ER-beta) signaling pathway - cell viability counter screen (AID 1259380; active = well fitted curve in the direction sought with a large enough effect in the repeat runs; an effect the other way counts as inactive or inconclusive; also: nearly all actives have a fitted effect of over 30% in size)
Outline: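 Cells used were ER-beta-UAS-bla HEK293T in medium with 2% charcoal-stripped FBS. They were treated for 16 hr at 37C. Viability came from CellTiter-Glo luminescence.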

[7] = target: Androgen receptor (Homo sapiens) (UniProt P10275); test: qHTS assay to identify small molecule agonists of the androgen receptor (AR) signaling pathway in the presence of an antagonist (AID 1259381); also: nearly all actives have a fitted effect of over 15% in size
Sequence of Androgen receptor (Homo sapiens) (P10275 whole entry, looked up): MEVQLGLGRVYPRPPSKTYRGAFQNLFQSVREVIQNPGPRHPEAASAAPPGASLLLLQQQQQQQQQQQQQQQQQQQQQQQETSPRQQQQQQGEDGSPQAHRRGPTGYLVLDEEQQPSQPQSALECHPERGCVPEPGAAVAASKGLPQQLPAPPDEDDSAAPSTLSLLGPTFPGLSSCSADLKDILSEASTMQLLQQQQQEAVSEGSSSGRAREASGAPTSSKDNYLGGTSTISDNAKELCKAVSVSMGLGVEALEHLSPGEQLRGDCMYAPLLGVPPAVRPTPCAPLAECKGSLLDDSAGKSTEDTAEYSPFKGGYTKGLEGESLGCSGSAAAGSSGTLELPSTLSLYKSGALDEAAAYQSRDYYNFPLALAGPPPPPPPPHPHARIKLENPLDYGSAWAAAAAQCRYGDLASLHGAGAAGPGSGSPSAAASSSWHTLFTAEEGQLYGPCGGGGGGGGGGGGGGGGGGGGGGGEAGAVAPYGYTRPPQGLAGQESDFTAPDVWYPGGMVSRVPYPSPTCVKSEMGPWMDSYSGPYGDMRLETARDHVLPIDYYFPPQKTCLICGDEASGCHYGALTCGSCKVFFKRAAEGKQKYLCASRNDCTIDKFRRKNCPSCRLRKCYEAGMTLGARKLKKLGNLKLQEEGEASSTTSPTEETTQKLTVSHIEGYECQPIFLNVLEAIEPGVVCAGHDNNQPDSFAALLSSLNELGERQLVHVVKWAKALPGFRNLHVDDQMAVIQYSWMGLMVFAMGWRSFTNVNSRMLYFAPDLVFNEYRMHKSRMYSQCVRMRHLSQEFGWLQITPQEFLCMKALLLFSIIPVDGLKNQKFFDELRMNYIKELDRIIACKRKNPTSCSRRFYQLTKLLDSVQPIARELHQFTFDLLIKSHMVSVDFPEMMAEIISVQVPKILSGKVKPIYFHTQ
Outline: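 Using human MDA-kb2 cells with an MMTV promoter–luciferase construct (AR and GR response elements), agonist activity is scored under 3.0uM nilutamide (final) co-treatment; 16hr incubation, 37C, luminescence readout via ONE-Glo.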

[8] = qHTS assay to identify small molecule antagonists of the estrogen receptor beta (ER-beta) signaling pathway - cell viability counter screen (AID 1259382; active = well fitted curve in the direction sought with a large enough effect in the repeat runs; an effect the other way counts as inactive or inconclusive; also: series mostly up to about 92 µM; nearly all actives have a fitted effect of over 55% in size)
Outline: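 Agonist-stimulated (1nM E2) ER-beta-UAS-bla HEK293T cells are incubated with library compounds for 16 hr at 37C. Cell viability is then assessed in the reporter-assay wells by adding CellTiter-Glo and reading luminescence after 30 min.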

[9] = qHTS assay to identify small molecule agonists or antagonists of the thyroid stimulating hormone receptor (TSHR) signaling pathway - wild type cell line counter screen (AID 1259384)
Outline: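 Wild-type HEK293 cells were plated 18 h at 37 C/5% CO2, pin-dosed with compound plus Ro20-1724 medium, held 30 min at room temperature, then given cAMP-d2 and anti-cAMP-cryptate; fluorescence was read after 1 h. Fifteen concentrations, triplicate.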

[10] = target: Thyrotropin receptor (Homo sapiens) (UniProt P16473); test: qHTS assay to identify small molecule antagonists of the thyroid stimulating hormone receptor (TSHR) signaling pathway (AID 1259385); also: nearly all actives have a fitted effect of over 20% in size
Sequence of Thyrotropin receptor (Homo sapiens) (P16473 whole entry, looked up): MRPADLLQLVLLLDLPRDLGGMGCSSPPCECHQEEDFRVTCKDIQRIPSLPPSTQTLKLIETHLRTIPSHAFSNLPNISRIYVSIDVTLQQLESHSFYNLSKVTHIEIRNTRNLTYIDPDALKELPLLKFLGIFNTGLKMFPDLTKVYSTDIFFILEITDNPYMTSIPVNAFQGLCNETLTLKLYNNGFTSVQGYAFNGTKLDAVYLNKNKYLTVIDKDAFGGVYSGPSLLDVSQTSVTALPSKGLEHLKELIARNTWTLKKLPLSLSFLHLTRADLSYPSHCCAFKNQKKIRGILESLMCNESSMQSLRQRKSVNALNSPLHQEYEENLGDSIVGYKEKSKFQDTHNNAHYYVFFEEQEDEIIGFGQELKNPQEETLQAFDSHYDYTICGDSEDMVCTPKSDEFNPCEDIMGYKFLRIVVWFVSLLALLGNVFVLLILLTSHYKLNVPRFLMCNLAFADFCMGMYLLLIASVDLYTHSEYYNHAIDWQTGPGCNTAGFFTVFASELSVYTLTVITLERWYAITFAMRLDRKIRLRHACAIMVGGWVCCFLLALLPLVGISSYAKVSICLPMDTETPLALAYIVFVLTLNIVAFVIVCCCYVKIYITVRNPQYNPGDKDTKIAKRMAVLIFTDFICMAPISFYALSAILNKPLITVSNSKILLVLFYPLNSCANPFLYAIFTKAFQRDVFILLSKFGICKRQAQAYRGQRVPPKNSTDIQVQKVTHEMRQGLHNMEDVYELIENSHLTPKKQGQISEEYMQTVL
Outline: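 TSHR-HEK293 cells were plated and held 18 h at 37C/5% CO2, then given compound plus Ro20-1724 and stimulated with TSH at 1.5 ng/mL final. After 30 min at room temperature, cAMP was detected with cAMP-d2/anti-cAMP-cryptate (1 h) by fluorescence.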

[11] = qHTS assay to identify small molecule agonists of the estrogen receptor alpha (ER-alpha) signaling pathway in the presence of an antagonist - cell viability counter screen (AID 1259386; active = well fitted curve in the direction sought with a large enough effect in the repeat runs; an effect the other way counts as inactive or inconclusive;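 also: series mostly up to about 92 µM; cells exposed to compounds for 22 h at 37 °C before the viability read; nearly all actives have a fitted effect of over 30% in size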)
Outline: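 ICI-182,780 at 10.0nM final accompanies the compound titration (15 concentrations, 22hr, 37C) on VM7Luc4E2 cells. The CellTiter-Fluor fluorescence readout runs in the same wells as the luciferase assay.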

[12] = qHTS assay to identify small molecule antagonists of the progesterone receptor (PR) signaling pathway - cell viability counter screen (AID 1346798; active = well fitted curve in the direction sought with a large enough effect in the repeat runs; an effect the other way counts as inactive or inconclusive; also: series mostly up to about 92 µM; nearly all actives have a fitted effect of over 50% in size)
Outline: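 Cytotoxicity read as CellTiter-Glo luminescence (30 min, room temperature) in the same wells as the beta-lactamase readout. HEK293T PR-UAS-bla cells in charcoal-stripped 2% FBS received compound and R5020, then 16 h at 37C, 5% CO2.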

[13] = qHTS assay to identify small molecule agonists of the progesterone receptor (PR) signaling pathway - cell viability counter screen (AID 1346799); also: nearly all actives have a fitted effect of over 45% in size
Outline: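 Cytotoxicity measured by CellTiter-Glo luminescence (30 min, RT) in the same wells as the PR beta-lactamase agonist read. Those HEK293T cells had 16 h compound treatment at 37 C in 2% charcoal-stripped FBS medium.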

[14] = qHTS assay to identify small molecule antagonists of the TGF-beta/Smad signaling pathway - cell viability counter screen (AID 1346824; active = well fitted curve in the direction sought with a large enough effect in the repeat runs; an effect the other way counts as inactive or inconclusive; also: nearly all actives have a fitted effect of over 50% in size)
Outline: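 SBE-bla HEK 293T cells were plated overnight at 37 C, then given compounds in DMSO plus TGF-beta1 (added as 0.25 ng/mL solution) for 5 hr. After the bla read, CellTiter-Glo was added to the same wells and luminescence read after 30 min at room temperature.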

[15] = qHTS assay to identify small molecule agonists of the TGF-beta/Smad signaling pathway - cell viability counter screen (AID 1346829; active = well fitted curve in the direction sought with a large enough effect in the repeat runs; an effect the other way counts as inactive or inconclusive; also: top concentration of the series differs between compounds; nearly all actives have a fitted effect of over 45% in size)
Outline: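 Tox21 qHTS format: SBE-bla HEK 293T cells treated with DMSO-dissolved compounds for 5 hr; CellTiter-Glo luminescence after 30 min at room temperature.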

[16] = qHTS assay to identify small molecule agonists of the TGF-beta/Smad signaling pathway (AID 1346859; active = well fitted activation curve with a large enough effect in the signal ratio in the repeat runs, not every such curve was filed as active; the % refers to the signal ratio; also: series mostly up to about 77 µM)
Outline: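 Fluorescence (ex 405 nm; em 460 and 530 nm) was read 2 h after LiveBLAzer FRET substrate at RT. The preceding compound treatment of overnight-plated SBE-bla HEK293T cells lasted 5 h at 37 C.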

[17] = target: Thyrotropin-releasing hormone receptor (Homo sapiens) (UniProt P34981); test: qHTS assay to identify small molecule antagonists of the thyrotropin-releasing hormone receptor (TRHR) signaling pathway (AID 1346877; active = well fitted inhibition curve with a large enough effect in the repeat runs, not every such curve was filed as active; also: series mostly up to about 51 µM)
Sequence of Thyrotropin-releasing hormone receptor (Homo sapiens) (P34981 whole entry, looked up): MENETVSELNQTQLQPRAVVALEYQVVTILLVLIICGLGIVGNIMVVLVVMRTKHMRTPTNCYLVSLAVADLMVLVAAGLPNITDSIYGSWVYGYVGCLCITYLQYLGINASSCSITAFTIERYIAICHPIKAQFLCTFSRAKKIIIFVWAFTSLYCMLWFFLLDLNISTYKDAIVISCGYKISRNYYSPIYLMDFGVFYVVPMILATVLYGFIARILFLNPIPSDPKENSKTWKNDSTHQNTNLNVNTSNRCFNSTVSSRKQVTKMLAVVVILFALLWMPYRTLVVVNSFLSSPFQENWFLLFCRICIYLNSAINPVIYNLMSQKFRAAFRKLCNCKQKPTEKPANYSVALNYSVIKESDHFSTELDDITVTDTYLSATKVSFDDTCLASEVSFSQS
Outline: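 Screening used HEK293 cells engineered with TRHR, with a brief 5 min room-temperature compound exposure preceding addition of TRH to 1 nM. The read-out was kinetic calcium-dye fluorescence, concentration-response from 15 doses in triplicate.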

[18] = target: Estrogen receptor (Homo sapiens) (UniProt P03372); test: qHTS assay to identify small molecule agonists of the estrogen receptor alpha (ER-alpha) signaling pathway in the presence of an antagonist (AID 1259383); also: top concentration of the series differs between compounds; nearly all actives have a fitted effect of over 15% in size
Sequence of Estrogen receptor (Homo sapiens) (P03372 whole entry, looked up): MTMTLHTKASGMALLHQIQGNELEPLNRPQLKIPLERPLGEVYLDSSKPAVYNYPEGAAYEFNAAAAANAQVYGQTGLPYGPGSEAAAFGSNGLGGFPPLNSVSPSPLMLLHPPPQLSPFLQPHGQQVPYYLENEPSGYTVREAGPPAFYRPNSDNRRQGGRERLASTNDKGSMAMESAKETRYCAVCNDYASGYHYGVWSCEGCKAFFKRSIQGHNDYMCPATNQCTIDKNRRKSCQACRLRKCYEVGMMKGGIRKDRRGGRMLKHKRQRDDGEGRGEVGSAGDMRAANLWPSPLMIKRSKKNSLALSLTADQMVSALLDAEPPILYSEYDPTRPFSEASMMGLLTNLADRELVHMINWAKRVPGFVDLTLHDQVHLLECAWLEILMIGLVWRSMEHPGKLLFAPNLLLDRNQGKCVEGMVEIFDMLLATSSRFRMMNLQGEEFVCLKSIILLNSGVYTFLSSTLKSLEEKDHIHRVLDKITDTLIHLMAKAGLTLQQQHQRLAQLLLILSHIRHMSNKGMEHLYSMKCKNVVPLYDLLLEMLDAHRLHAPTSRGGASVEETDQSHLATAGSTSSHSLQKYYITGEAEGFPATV
Outline: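 Using VM7Luc4E2 cells seeded 24hr before treatment, antagonist ICI-182,780 (10.0nM final) was added, followed by compounds at 15 concentrations. Plates incubated 22hr; ONE-Glo luminescence quantified reporter activity.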

[19] = target: Progesterone receptor (Homo sapiens) (UniProt P06401); test: qHTS assay to identify small molecule agonists of the progesterone receptor (PR) signaling pathway (AID 1346784); also: nearly all actives have a fitted effect of over 30% in size
Sequence of Progesterone receptor (Homo sapiens) (P06401 whole entry, looked up): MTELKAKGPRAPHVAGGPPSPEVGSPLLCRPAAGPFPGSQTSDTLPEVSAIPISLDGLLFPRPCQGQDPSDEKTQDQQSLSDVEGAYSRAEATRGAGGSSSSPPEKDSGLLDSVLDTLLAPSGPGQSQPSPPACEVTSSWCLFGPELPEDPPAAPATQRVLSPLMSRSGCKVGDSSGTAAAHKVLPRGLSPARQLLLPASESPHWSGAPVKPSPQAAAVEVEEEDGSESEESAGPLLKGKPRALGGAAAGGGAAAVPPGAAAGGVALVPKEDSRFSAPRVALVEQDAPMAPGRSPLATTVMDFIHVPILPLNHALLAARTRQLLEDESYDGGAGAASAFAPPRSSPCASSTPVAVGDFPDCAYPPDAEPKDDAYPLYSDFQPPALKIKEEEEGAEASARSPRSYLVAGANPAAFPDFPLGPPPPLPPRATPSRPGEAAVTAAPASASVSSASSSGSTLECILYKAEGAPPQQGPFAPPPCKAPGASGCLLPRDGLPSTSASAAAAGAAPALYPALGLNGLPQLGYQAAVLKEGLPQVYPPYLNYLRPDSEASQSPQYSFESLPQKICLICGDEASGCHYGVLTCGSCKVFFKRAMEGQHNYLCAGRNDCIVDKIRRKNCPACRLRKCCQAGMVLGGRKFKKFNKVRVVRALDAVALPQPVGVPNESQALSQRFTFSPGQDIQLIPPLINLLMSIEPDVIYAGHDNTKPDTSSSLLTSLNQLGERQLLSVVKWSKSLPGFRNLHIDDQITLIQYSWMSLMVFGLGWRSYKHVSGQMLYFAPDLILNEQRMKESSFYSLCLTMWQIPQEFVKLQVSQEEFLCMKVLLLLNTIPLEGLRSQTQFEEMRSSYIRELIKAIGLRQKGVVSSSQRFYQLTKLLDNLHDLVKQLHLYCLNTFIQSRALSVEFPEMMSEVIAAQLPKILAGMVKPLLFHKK
Outline: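 Agonist qHTS: compounds pinned onto 3,000 PR-UAS-bla HEK 293T cells per well in charcoal-stripped serum medium, 16hr at 37C, then beta-lactamase activity measured by LiveBLAzer FRET fluorescence after 2 hours at room temperature.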

[20] = target: Progesterone receptor (Homo sapiens) (UniProt P06401); test: qHTS assay to identify small molecule antagonists of the progesterone receptor (PR) signaling pathway (AID 1346795; active = well fitted inhibition curve with a large enough effect in the signal ratio in the repeat runs, not every such curve was filed as active; the % refers to the signal ratio)
Outline: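 Antagonist mode with agonist R5020 at 1 nM final and 16 hr incubation at 37C. Reporter was beta-lactamase driven by UAS in HEK293T (PR-UAS-bla), 2% charcoal-stripped serum; signal from LiveBLAzer FRET substrate, 2 hr at room temperature.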

Measured: Potency

COc1nccnc1NS(=O)(=O)c1ccc(N)cc1
not listed: [18] | [19] | [20]
inactive: all other assays above

C[C@H](CCC(=O)O)[C@H]1CC[C@H]2[C@@H]3C(=O)C[C@@H]4CC(=O)CC[C@]4(C)[C@H]3CC(=O)[C@]12C
not listed: [7]
inactive: all other assays above

O=C(CS(=O)Cc1ccco1)NC/C=C\COc1cc(CN2CCCCC2)ccn1 (centres undefined)
not listed: [7]
inactive: all other assays above

CCCCCCCCSCC
not listed: [7] | [11]
inactive: all other assays above

CCOC(=O)[C@H](CCc1ccccc1)N[C@@H](C)C(=O)N1C(=O)N(C)C[C@H]1C(=O)O
not listed: [7]
inactive: all other assays above

C=COCCOCCOCCOC=C
not listed: [8] | [18]
inactive: all other assays above

CC(C)(C)NC(N)=O
not listed: [11]
inactive: all other assays above
